{
  "source": "the supplement of paper PMC8387472",
  "data": [
    {"compound": "CC(=O)O/N=C1\\C(=O)N(Cc2cc(Cl)ccc2Cl)c2ccc(Cl)cc21", "experiment": "fraction of 1-bp insertions among edited reads; higher = more 1-bp insertion outcomes", "conditions": "mESC; 2uM; 72 h treatment, harvest day 5", "values": [
      {"target": "40.0 (DMSO control at this site: 1-bp insertion 0.072, MH deletion 0.192, edited 0.189) GCGAATCAACTGTTCAACAACAGCAGCAGCCACCTGGAGGACTACAGTGGCCTGTCCGTGT", "fraction of 1-bp insertions among edited reads": 0.0727},
      {"target": "42.0 (DMSO control at this site: 1-bp insertion 0.145, MH deletion 0.655, edited 0.132) GGGCTAAACCTATGAGCACAGTAGAACTAAGGGTGGGTGGTGTAGCTAAAGAACTTGACCA", "fraction of 1-bp insertions among edited reads": 0.116},
      {"target": "28.0 (DMSO control at this site: 1-bp insertion 0.035, MH deletion 0.77, edited 0.142) TGGTTCTTCCTTTGTAGAGAGTGTTCATCTGGGAATCTGGGACTTGGATGAGACAATCATT", "fraction of 1-bp insertions among edited reads": 0.0335},
      {"target": "2.0 (DMSO control at this site: 1-bp insertion 0.364, MH deletion 0.356, edited 0.125) GGTGCCCCCGAGACCTACGCGAACCGAAATCGATGTCCGGTGCGCAAGCAGGGCTGGCGTC", "fraction of 1-bp insertions among edited reads": 0.325},
      {"target": "4.0 (DMSO control at this site: 1-bp insertion 0.146, MH deletion 0.523, edited 0.125) ACGCCTTAGTGCACGAGTGACGGGATAATGTGGTCTCAGGTAATTGATAGGCTTCCAACTT", "fraction of 1-bp insertions among edited reads": 0.121},
      {"target": "31.0 (DMSO control at this site: 1-bp insertion 0.315, MH deletion 0.329, edited 0.026) ACCTCCACAGGCTGGGTGGCCCGGAGGCTGGGCGGCCCGGAGGCTGGGCTGGGCGAGTATC", "fraction of 1-bp insertions among edited reads": 0.215},
      {"target": "29.0 (DMSO control at this site: 1-bp insertion 0.084, MH deletion 0.745, edited 0.133) TTGATGAACTTCCTCTTCTTCTCATGTCTCCGGTCTCCGGTAGGCCACGTGCATGGCCACT", "fraction of 1-bp insertions among edited reads": 0.0853},
      {"target": "8.0 GCATGCGTGTTTTGGGACAATGTAGTATACATTTGGGAGGCTCTCAGCTTTTCCCAATAAA", "fraction of 1-bp insertions among edited reads": 0.443},
      {"target": "17.0 (DMSO control at this site: 1-bp insertion 0.112, MH deletion 0.348, edited 0.058) CCATAGCGCGATAAATATGACGGCTCATCCTGTATGACGGCTCATCCTGTATCAACTGTCC", "fraction of 1-bp insertions among edited reads": 0.12},
      {"target": "45.0 (DMSO control at this site: 1-bp insertion 0.017, MH deletion 0.666, edited 0.101) TTACACAGCATGAACTGCTAGGTGATGATGTCAGATTCGGTTTTACTAACTTCTCCAAAAA", "fraction of 1-bp insertions among edited reads": 0.0284},
      {"target": "30.0 (DMSO control at this site: 1-bp insertion 0.074, MH deletion 0.67, edited 0.142) GAGCTGGCATGAGTATTTGTGCCACATGGCTCCCACATGGCTCCACATGCAAGTTTGAAAC", "fraction of 1-bp insertions among edited reads": 0.0901},
      {"target": "44.0 (DMSO control at this site: 1-bp insertion 0.181, MH deletion 0.512, edited 0.123) ACACATACCTTCTTCGAGGCAGCCAGCATGATGAGACAGGTCTCCCACAAACACATCGTGT", "fraction of 1-bp insertions among edited reads": 0.159},
      {"target": "20.0 (DMSO control at this site: 1-bp insertion 0.349, MH deletion 0.138, edited 0.084) TACAGGTGTAGACTGGTTACGTGGCTGCGGAATTGACTGGTTACGTGGCTGCGGAATTTTG", "fraction of 1-bp insertions among edited reads": 0.29},
      {"target": "43.0 (DMSO control at this site: 1-bp insertion 0.134, MH deletion 0.714, edited 0.104) AGTTTAACTTACTCCGGCCAAAAAAGAACTGCACCTCTGGAGCGGGTTAGTGGTGGTGGTA", "fraction of 1-bp insertions among edited reads": 0.0687},
      {"target": "33.0 (DMSO control at this site: 1-bp insertion 0.008, MH deletion 0.771, edited 0.112) CATTAAGAGCAGCTGCCGGCCCCCAAGTGGACAGAGCTGGCCCTGCTGATTCAACAGTGCA", "fraction of 1-bp insertions among edited reads": 0.0218}
    ]}
  ]
}
